From PubChem BioAssay (NCATS)
Records with an inconclusive call do not appear. Active and inactive are the calls of the source. Calls follow the shape of the dose curve; as a rule, active = well fitted cell-killing curve with a large enough effect; inconclusive = small, poorly fitted or top-dose-only effect, or effect the other way; inactive = no such curve, though single readings can be large or run the other way.

Assays:
[1] = Quantitative High-Throughput drug screen in 47 multiple myeloma cell lines against the NCATS MIPE library collection: LP1_DSMZ cell viability assay (AID 1918982); also: nearly all actives have a fitted effect of over 35% in size; also: potency is read from the fitted curve at half-maximal effect
Procedure, shortened: (§1)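 500 cells/well; MIPE 4.0 drugs pin-transferred; 48 h, 37C, 5% CO2. CellTiter-Glo, 5 min RT, luminescence. Controls: DMSO 100%, media 0%.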

[2] = Quantitative High-Throughput drug screen in 47 multiple myeloma cell lines against the NCATS MIPE library collection: KMS34_JCRB cell viability assay (AID 1918985); also: nearly all actives have a fitted effect of over 40% in size; also: potency is read from the fitted curve at half-maximal effect
Procedure, shortened: as §1

[3] = Quantitative High-Throughput drug screen in 47 multiple myeloma cell lines against the NCATS MIPE library collection: OCIMY5_PLB cell viability assay (AID 1918988); also: potency is read from the fitted curve at half-maximal effect; nearly all actives have a fitted effect of over 65% in size
Procedure, shortened: as §1

[4] = Quantitative High-Throughput drug screen in 47 multiple myeloma cell lines against the NCATS MIPE library collection: SKMM1_PLB cell viability assay (AID 1919863); settings: SKMM1 myeloma viability, CellTiter-Glo ATP, 48 h; viability: active compounds read low; also: nearly all actives have a fitted effect of over 35% in size; also: potency is read from the fitted curve at half-maximal effect
Procedure, shortened: as §1

[5] = Quantitative High-Throughput drug screen in 47 multiple myeloma cell lines against the NCATS MIPE library collection: XG6_PLB cell viability assay (AID 1919865); also: nearly all actives have a fitted effect of over 40% in size; also: potency is read from the fitted curve at half-maximal effect
Procedure, shortened: as §1

[6] = Quantitative High-Throughput drug screen in 47 multiple myeloma cell lines against the NCATS MIPE library collection: XG1_PLB cell viability assay (AID 1919866); also: nearly all actives have a fitted effect of over 35% in size; also: potency is read from the fitted curve at half-maximal effect
Procedure, shortened: as §1

[7] = Quantitative High-Throughput drug screen in 47 multiple myeloma cell lines against the NCATS MIPE library collection: VP6_DJ cell viability assay (AID 1919867); also: nearly all actives have a fitted effect of over 40% in size; also: potency is read from the fitted curve at half-maximal effect;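 as to viability (% of DMSO): 100% = DMSO-only wells and 0% = wells with media alone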
Procedure, shortened: as §1

[8] = Quantitative High-Throughput drug screen in 47 multiple myeloma cell lines against the NCATS MIPE library collection: PE2_PLB cell viability assay (AID 1919869); also: nearly all actives have a fitted effect of over 35% in size; also: potency is read from the fitted curve at half-maximal effect;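 as to viability (% of control): 100% = DMSO-only wells and 0% = cell-free media-only wells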
Procedure, shortened: as §1

[9] = Quantitative High-Throughput drug screen in 47 multiple myeloma cell lines against the NCATS MIPE library collection: RPMI8226_ATCC cell viability assay (AID 1919871); also: nearly all actives have a fitted effect of over 30% in size; also: potency is read from the fitted curve at half-maximal effect
Procedure, shortened: as §1

[10] = Quantitative High-Throughput drug screen in 47 multiple myeloma cell lines against the NCATS MIPE library collection: OPM2_DSMZ cell viability assay (AID 1919872); also: nearly all actives have a fitted effect of over 30% in size
Procedure, shortened: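 Primary qHTS used for cherry-picking: cells at 500/well, library compounds for 48 h (37C, 5% CO2), luminescent ATP assay.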

[11] = Quantitative High-Throughput drug screen in 47 multiple myeloma cell lines against the NCATS MIPE library collection: KMS11_JCRBsus cell viability assay (AID 1919873); also: nearly all actives have a fitted effect of over 50% in size; also: potency is read from the fitted curve at half-maximal effect;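 as to viability (% of control): 100% = DMSO-only wells and 0% = media-only wells without cells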
Procedure, shortened: as §1

[12] = Quantitative High-Throughput drug screen in 47 multiple myeloma cell lines against the NCATS MIPE library collection: KMS28PE_JCRB cell viability assay (AID 1918983); also: nearly all actives have a fitted effect of over 35% in size
Procedure, shortened: as §1

[13] = Quantitative High-Throughput drug screen in 47 multiple myeloma cell lines against the NCATS MIPE library collection: OCIMY7_PLB cell viability assay (AID 1918987); settings: OCI-MY7 myeloma viability, CellTiter-Glo ATP, 48 h; viability (% of DMSO): at 45.8 µM (top of the series); also: potency is read from the fitted curve at half-maximal effect; nearly all actives have a fitted effect of over 65% in size
Procedure, shortened: as §1

[14] = Quantitative High-Throughput drug screen in 47 multiple myeloma cell lines against the NCATS MIPE library collection: U266_ATCC cell viability assay (AID 1919864); also: nearly all actives have a fitted effect of over 35% in size; also: potency is read from the fitted curve at half-maximal effect;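 as to viability (% of DMSO control): 0% = media-only wells without cells and 100% = DMSO-only wells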
Procedure, shortened: as §1

[15] = Quantitative High-Throughput drug screen in 47 multiple myeloma cell lines against the NCATS MIPE library collection: UTMC2_PLB cell viability assay (AID 1919868); settings: CellTiter-Glo ATP luminescence, 48 h; viability (% of DMSO control): at 45.8 µM (top of the series); also: potency is read from the fitted curve at half-maximal effect; nearly all actives have a fitted effect of over 55% in size
Procedure, shortened: as §1

[16] = Quantitative High-Throughput drug screen in 47 multiple myeloma cell lines against the NCATS MIPE library collection: KMS28BM_JCRB cell viability assay (AID 1919874); also: nearly all actives have a fitted effect of over 35% in size; also: potency is read from the fitted curve at half-maximal effect
Procedure, shortened: as §1

[17] = Quantitative High-Throughput drug screen in 47 multiple myeloma cell lines against the NCATS MIPE library collection: L363_DSMZ cell viability assay (AID 1918984); settings: L363 myeloma viability, CellTiter-Glo ATP luminescence, 48 h; viability (% of control): at 45.8 µM (top of the series); also: potency is read from the fitted curve at half-maximal effect; nearly all actives have a fitted effect of over 40% in size
Procedure, shortened: as §1

[18] = Quantitative High-Throughput drug screen in 47 multiple myeloma cell lines against the NCATS MIPE library collection: OPM1_PLB cell viability assay (AID 1918989); also: nearly all actives have a fitted effect of over 40% in size; also: potency is read from the fitted curve at half-maximal effect
Procedure, shortened: as §1

[19] = Quantitative High-Throughput drug screen in 47 multiple myeloma cell lines against the NCATS MIPE library collection: PCM6_Riken cell viability assay (AID 1919870); also: nearly all actives have a fitted effect of over 30% in size; also: potency is read from the fitted curve at half-maximal effect
Procedure, shortened: as §1

O=C(Nc1ccccc1)Nc1ccc(-c2ccc(C(=O)[C@H]3CCC[C@H]3C(=O)O)cc2)cc1
active: Potency [3] 20.9 µM | Potency [5] 4.69 µM | Potency [6] 2.96 µM
inactive: Potency [1] | Potency [2] | viability [4] 114% | Potency [7] | Potency [8] | Potency [9] | Potency [10] | Potency [11]

N#Cc1c(N(CC(=O)O)CC(=O)O)sc(C(=O)O)c1CC(=O)O
inactive: Potency [1] | Potency [12] | viability [4] 102% | Potency [14] | Potency [9] | Potency [10] | Potency [16]
active: Potency [13] 8.33 µM | Potency [15] 23.5 µM | Potency [8] 14.8 µM

Cc1cnc(Nc2cccc(CN3CCOCC3)c2)nc1Nc1cccc(S(=O)(=O)NC(C)(C)C)c1
inactive: Potency [14]
active: Potency [1] 14.8 µM | Potency [17] 5.26 µM | Potency [2] 3.32 µM | Potency [13] 1.05 µM | Potency [3] 3.72 µM | Potency [18] 1.48 µM | Potency [4] 7.43 µM | Potency [5] 1.18 µM | Potency [6] 1.05 µM | Potency [7] 2.96 µM | Potency [15] 1.18 µM | Potency [8] 1.87 µM | Potency [19] 6.62 µM

CNC(=O)c1c(-c2ccc(F)cc2)oc2cc(N(CCO)S(C)(=O)=O)c(C3CC3)cc12
active: Potency [5] 18.7 µM

OCCn1cc(-c2ccc3c(c2)CCC3=NO)c(-c2ccncc2)n1
active: Potency [14] 23.5 µM | Potency [5] 13.2 µM | Potency [7] 16.6 µM | Potency [19] 20.9 µM
inactive: Potency [2] | Potency [18] | Potency [9] | Potency [10]

CC[C@H]1OC(=O)[C@H](C)[C@@H](O[C@H]2C[C@@](C)(OC)[C@@H](O)[C@H](C)O2)[C@H](C)[C@@H](O[C@@H]2O[C@H](C)C[C@H](N(C)C)[C@H]2O)[C@](C)(O)C[C@H](C)C(=NOCOCCOC)[C@H](C)[C@@H](O)[C@]1(C)O
active: Potency [9] 4.69 µM
inactive: Potency [2] | Potency [18] | Potency [5] | Potency [6] | Potency [8] | Potency [19] | Potency [10]

Cc1cc(-c2ncc(CC(=O)Nc3ccc(-c4cnccn4)cn3)cc2C)ccn1
active: Potency [17] 14.8 µM | Potency [3] 11.8 µM | Potency [18] 8.33 µM | Potency [14] 20.9 µM | Potency [5] 14.8 µM | Potency [6] 16.6 µM | Potency [7] 18.7 µM | Potency [8] 18.7 µM | Potency [11] 1.87 µM
inactive: viability [4] 117% | Potency [16]

CNC(=O)c1cc(COc2nnc(Nc3ccc(Cl)cc3)c3ccoc23)ccn1
active: Potency [3] 20.9 µM | Potency [4] 23.5 µM | Potency [9] 20.9 µM
inactive: Potency [18] | Potency [14]

COc1cc2c(cc1Cc1cccc(Cl)c1F)c(=O)c(C(=O)O)cn2[C@H](CO)C(C)C
active: Potency [2] 20.9 µM | Potency [13] 18.7 µM | Potency [3] 7.43 µM | Potency [5] 18.7 µM | Potency [6] 18.7 µM | Potency [7] 10.5 µM | Potency [8] 23.5 µM | Potency [9] 14.8 µM | Potency [11] 2.96 µM | Potency [16] 23.5 µM

CC(C)(C)c1[nH]cnc1C=c1[nH]c(=O)c(=Cc2ccccc2)[nH]c1=O
inactive: Potency [6] | Potency [10] | Potency [11]

CC[C@@H]([C@H](C)O)n1ncn(-c2ccc(N3CCN(c4ccc(OCC5CO[C@@](Cn6cncn6)(c6ccc(F)cc6F)C5)cc4)CC3)cc2)c1=O (stereo partly specified)
active: Potency [3] 18.7 µM | Potency [5] 20.9 µM | Potency [7] 23.5 µM | Potency [8] 10.5 µM | Potency [11] 11.8 µM
inactive: Potency [18] | Potency [14]

CCC(=O)OCC(=O)[C@@]1(OC(=O)CC)[C@@H](C)C[C@@H]2[C@H]3CCC4=CC(=O)C=C[C@]4(C)[C@@]3(F)[C@@H](O)C[C@@]21C
inactive: viability [4] 97.1% | Potency [14]
active: Potency [17] 1.05 µM | Potency [18] 14.8 µM | Potency [5] 11.8 µM | Potency [7] 11.8 µM | Potency [9] 0.418 µM | Potency [11] 0.0526 µM
